From PubChem BioAssay (EPA / NIEHS) come the findings set out here.

Some structures have more than one record in an assay (separate samples or runs), and their calls can disagree. Calls of active or inactive are those of the source. The calls were made as follows: active = hit-call score of the fitted dose curve at least 0.9, where 1 is the maximum; inactive = score below 0.9.

Read-out in the experiment: ATP-citrate lyase (ACLY), ACLY (gene 47)
As to the kind of experiment: LTEA_HepaRG_ACLY: Life Technologies and Expression Analysis (LTEA) Assay for ATP-citrate lyase (ACLY) using HepaRG (AID 2283466). Particulars: mRNA level, 48 h; actives raise or lower the signal. As for the experimental part: LTEA_HepaRG is a cell based, multiplexed-readout assay that uses HepaRG, a human liver cell line, with measurements taken at 48 hours after chemical dosing on a 96-well plate.LTEA_HepaRG_ACLY is one of 102 assay component(s) measured in the LTEA HepaRG cell culture assay. It is a marker of Steatosis.Data from the assay component LTEA_HepaRG_ACLY was analyzed into 1 endpoint. This assay endpoint, LTEA_HepaRG_ACLY, was analyzed with bidirectional fitting relative to DMSO as the negative control and baseline of activity. Using a type of inducible reporter, measures of mRNA induction for gain or loss-of-signal activity can be used to understand regulation of transcription factor activity. To generalize the intended target to other relatable targets, this assay endpoint is annotated to the lyase intended target family, where the subfamily is steatosis.
A total of 1060 chemcials from the ToxCast library were tested in eight-point concentration-response experiments. Cell culture and cytotoxicity assays were conducted at Thermo Fisher Scientific's Custom Services facility (Madison, WI). A single lot of human HepaRG cells (Thermo Fisher Scientific, Frederick, MD) was used for the cell culture experiments. 96-well format collagen type I coated plates of human HepaRG cells were prepared using established methods. Briefly, cryopreserved HepaRG cells were thawed, plated at a density of approximately 100,000 cells/well in HepaRG Thaw, Plate, and General Purpose media (HPRG770, Thermo Fisher Scientific), and incubated for 48 hours. 0.5% DMSO was selected as vehicle control to balance the requisite need of DMSO in HepaRG cultures to maintain differentiation (for example, baseline metabolism, proportions of hepatocytes vs. cholangiocytes), while enabling further hepatic receptor pathway activation (for example, PXR and CAR) in response to chemical exposure. 48 hours after plating, the culture medium was replaced with HepaRG Serum-Free Incudtion Media. Cells were exposed to each test chemical in duplicate and maintained in CO2 incubators for another 48 hours. Chemical plates were thawed to room temperature and 200x concentrations of treatment groups were prepared. 8-point conentration-reponse curves were made with the highest exposure at 100 uM, followed by half-log dilutions, all in 0.5% DMSO. Each test plate contained variouse controls, induction positive controls (1mM phenobarbital), cytotoxicity positive controls ([…] aflatoxin B1), vehicle controls (0.5% DMSO), and total lysis controls (0.5% DMSO). Cell morphology images were taken using an Essen IncuCyte FLR automated microscope, with six 96-well plates imaged in about 24 minutes. Images were captured and exported and JPEG files. Spent culture media was transfered to black-well plates for the LDH assay, and remaining media was sorted at -80 C for later use. Cells were treated with RLT buffer and frozen until shipped for gene expression analysis. Total RNA was isolated from the cell suspension in 75 uL of Buffer RLT (Qiagen, Germantown, MD 20874) by Quintiles/Expression Analysis (Durham, NC) using a custom isolation procedure. Total RNA from each plate well was transferred to a preamplification plate. Fluidigm's 96.96 Dynamic ArrayTM (Fluidigm, Amsterdam, the Netherlands) technology was used for gene expression analyses by quantitative reverse transcription polymerase chain reaction (qRT-PCR, performed by Quintiles/Expression Analysis, Durham, NC)89. Standard TaqManTM Assays (Applied Biosystems/ThermoFisher Scientific, Foster City, CA) were used to assess the expression of 93 genes selected based on their selectivity and sensitivity to important hepatic receptors known to be modulated by environmental chemicals; importance in human hepatocyte functionality; and hepatotoxicity. […]
Take `C=CCC1=C(C)[C@@H](OC(=O)[C@@H]2[C@@H](C=C(C)C)C2(C)C)CC1=O`: the molecule was called inactive.
In the case of `CC(C)(C)c1ccc(CSc2cnn(C(C)(C)C)c(=O)c2Cl)cc1`, the AC50 was 1.72 µM (active).
`CCOc1cc(Oc2ccc(C(F)(F)F)cc2Cl)ccc1[N+](=O)[O-]`: the molecule was classed as inactive.
The same measure, in the same setting: the value for `CC1=C(C(=O)Nc2ccccc2)SCCO1` was “inactive”; that for `CN(C)C(=S)SSC(=S)N(C)C` was “inactive”.
As to `C#CCOS(=O)OC1CCCCC1Oc1ccc(C(C)(C)C)cc1` (stereo not given), the AC50 is 35 µM (active).
In the case of `CNC(=S)S`, the molecule was classed as inactive.
Consider `N#CC(CCc1ccc(Cl)cc1)(Cn1cncn1)c1ccccc1` (stereo not given), for which the AC50 was 12.9 µM (active).
Turning to `CCCCC(CC)COC(=O)c1ccccc1C(=O)OCC(CC)CCCC` (stereo not given), the outcome was inactive.
In the case of `CCCN(CCC)c1c([N+](=O)[O-])cc(S(N)(=O)=O)cc1[N+](=O)[O-]`, the AC50 was 94.3 µM (active) and the outcome was inactive.
For the molecule `OC(c1ccc(Cl)cc1)(c1cncnc1)c1ccccc1Cl` (stereo not given), the AC50 is 12.6 µM (active).
Still for that read-out and setting: for `CC(Oc1ccc(Cl)cc1Cl)C(=O)O` (stereo not given) the value was 50 µM (active).
For the molecule `CS/C(C)=N/OC(=O)N(C)SN(C)C(=O)O/N=C(\C)SC`, the call was inactive.
As for `Cc1c(F)c(F)c(COC(=O)C2C(/C=C(\Cl)C(F)(F)F)C2(C)C)c(F)c1F` (stereo not given), the call was inactive.
Turning to `COc1ccc(C(c2ccc(OC)cc2)C(Cl)(Cl)Cl)cc1`, the call was inactive.
Take `Cc1ccc(-c2c(Cl)nc(C#N)n2S(=O)(=O)N(C)C)cc1`: the AC50 is 50 µM (active).
Consider `COP(N)(=O)SC` (stereo not given), for which the result was inactive.
Regarding `COC(=O)N(OC)c1ccccc1COc1ccn(-c2ccc(Cl)cc2)n1`, the call was inactive.
As to `CCOP(=S)(OCC)SCn1c(=O)oc2cc(Cl)ccc21`, the outcome was inactive.
On the same count and under the same terms, for `COC(=O)c1ccccc1C(=O)OC` the value was “inactive”.
For `CC(C)Oc1cc(-n2nc(C(C)(C)C)oc2=O)c(Cl)cc1Cl`, the AC50 was 77.4 µM (active).
`COP(=S)(OC)Oc1nc(Cl)c(Cl)cc1Cl`: the result was inactive.
Still for that read-out and setting: the value for `CON(C)C(=O)Nc1ccc(Cl)c(Cl)c1` was “inactive”; that for `Fc1ccc(Oc2ccnc3cc(Cl)cc(Cl)c23)cc1` was “inactive”; that for `CCCCOC(=O)c1ccccc1C(=O)OCCCC` was “inactive”.
In the case of `CC(C)C1(C)N=C(c2nc3ccccc3cc2C(=O)O)NC1=O` (stereo not given), the molecule was classed as inactive.
Consider `CNC(=O)ON=CC(C)(C)SC`, for which the result was inactive.
Turning to `O=C(Nc1ccccc1)Nc1ccnc(Cl)c1`, the concentration at half-maximal activity (AC50) was 80.4 µM (active).
Turning to `COc1nc(NC(C)C)nc(NC(C)C)n1`, the outcome was inactive.
Same read-out and setting: the value for `COc1cnc(OC)n2nc(NS(=O)(=O)c3c(OCC(F)F)cccc3C(F)(F)F)nc12` was “inactive”; that for `Cc1cc(Cl)ccc1OCC(=O)O` was “inactive”; that for `N#Cc1nn(-c2c(Cl)cc(C(F)(F)F)cc2Cl)c(N)c1S(=O)C(F)(F)F` (stereo not given) was “inactive”.
In the case of `N#Cc1cc(Br)c(O)c(Br)c1`, the concentration at half-maximal activity (AC50) is 23.5 µM (active).
`O=C(O)COc1nc(Cl)c(Cl)cc1Cl`: the molecule was called inactive.
Still for that read-out and setting: for `O=C(O)c1nc(Cl)ccc1Cl` the value was “inactive”; for `CCOC(=O)C(Cl)Cc1cc(-n2nc(C)n(C(F)F)c2=O)c(F)cc1Cl` (stereo not given), “inactive”.
Take `CCNc1nc(Cl)nc(NCC)n1`: the molecule was called inactive.
Turning to `CCCC1COC(Cn2cncn2)(c2ccc(Cl)cc2Cl)O1` (stereo not given), the AC50 is 11.9 µM (active).
`CCNc1nc(Cl)nc(NC(C)C)n1`: the outcome was inactive.

By AC50 is commonly meant the concentration giving half of the maximal activity seen.
